Laboratory results: PubChem BioAssay

assay: inhibitors of Sendai virus-induced IRF3 signaling, primary screen, TLR/RLR signaling modifier project, cell-based, Sendai virus stimulus, luciferase, 10K MLSCN set (AID 602276); conditions: HEK293 RL24 IRF3 luciferase reporter, at 10 µM, stronger effect = higher value;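 active = inhibition at or above 50% at 10 µM; inactive = inhibition below 50%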;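 note: firefly luciferase from ISG56 promoter only with Renilla not read in this screen; 0% = Sendai virus plus DMSO and 100% = medium plus DMSO without virus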

inhibition, inactive:
C/C(Nc1cccc(F)c1)=C(/C#N)C(N)=O -10.6%, Cc1cc(C(F)(F)F)nc(SCC(=O)NC2=NC(=O)C(C)S2)n1 (stereo not drawn) -20.9%, Cn1c(CCNC(=O)c2ccco2)nc2cc(NC(=O)C3CCCCC3)ccc21 6.27%, Cc1nn(C(=O)c2ccc3c(c2)OCO3)c(N)c1-c1ccccc1 -23.3%, Cc1c(C)[n+](=O)c2c(n1[O-])CCCCC2 -0.779%, Cc1cc(C(=O)CSc2nc3ccccc3[nH]2)c(C)n1C -46.8%, COc1ccc(C(=O)NCCn2ccc3ccccc32)c(OC)c1 1.44%, O=C(CCSc1nccn1Cc1ccccc1)N1CCOCC1 1.9%, c1ccc(Cn2nnc3c(N4CCCCCC4)ncnc32)cc1 -20.2%, O=C(Nc1ccc(NC(=O)c2ccco2)nc1)c1cccnc1 -21.2%, COc1ccc(-c2noc(COc3ccc(C)c(C)c3)n2)cc1OC -1.39%, Nc1ncnc(Nc2ccccc2C(F)(F)F)n1 -28.4%, O=C(COc1ccccc1Cl)NCc1ccco1 -22.9%, COC(=O)c1ccccc1NC1c2ccccc2C(=O)N1c1cccnc1 (stereo not drawn) 5.35%, Cc1ccc2cc(C#N)c(NCCCNC(=O)C3CCCO3)nc2c1 (stereo not drawn) 9.51%, Cc1nnc(NC(=O)c2ccco2)s1 3.15%, CCCCC(CC)CNC(=O)C1CCCN(S(=O)(=O)c2cnc[nH]2)C1 (stereo not drawn) 10.8%, CC(C)CNC(=O)c1ccccc1NC(=O)c1ccc(CN2CCOCC2)cc1 1.28%
